# Screening results from PubChem.
# Sampled rows, rich in hits. Any-hit rate of the full collection: about 1.6%.
# MLLE-PAM2 inh = inhibitors of microRNA-mediated deadenylation, human PABP1 MLLE binding. GST-MLLE / FITC-PAM2 fluorescence polarization. 360,000 compounds, 0.36% hits. inhibition, % at 20 µM. P11940; in the data active = inhibition above about 35%, passing the limit was not always enough;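 note: plate controls were DMSO wells with GST-MLLE for no effect and wells lacking GST-MLLE protein for full effect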
# eIF4H inh = inhibitors of RNA binding by human eIF4H. inhibition, % at 35 µM. eIF4H fluorescence polarization binding assay. 290,000 compounds, 0.94% hits;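 note: calls also rest on retests at 20 µM and on dose response follow-up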
# PABP FP inh = PABP-poly(A) binding inhibition | 290,000 compounds, 1% hits | P11940 | PABP-poly(A) RNA binding, fluorescence polarization | inhibition, % at 35 µM;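 note: calls also rest on retests at 20 µM and on dose response follow-up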
# PERK inh = human PERK inhibition, primary cell-based screen; CHO PERK-DD fusion, SEAP luminescence translation reporter; inhibition, % at 5.6 µM; 220,000 compounds, 0.17% hits; AID 1416;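 active = inhibition above the mean inhibition of all tested compounds plus 3 SD, set separately per screening campaign, cut at about 2.9% in these data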;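 note: PERK kinase domain activated by AP20187 dimerizer at 100 nM; 0% = DMSO with dimerizer and 100% = rapamycin at 8.4 µM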
# eIF4E 4G PPI = blocks eIF4E binding to eIF4G | P63073+Q04637 | TR-FRET eIF4E-eIF4GI(517-606) binding, 2 h | inhibition, % at 21.7 µM | 220,000 compounds, 0.37% hits | AID 782;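 active = inhibition above about 30%, limit read from the data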;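 note: 0% = full FRET control wells and 100% = background wells lacking eIF4GI fragment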
# An asterisk follows results filed as active; ? = inconclusive; · = no result shown; + = active, no number; [ ] = remark or other dose. Unless noted, the rule behind the calls is not given here.
SMILES,MLLE-PAM2 inh,eIF4H inh,PABP FP inh,PERK inh,eIF4E 4G PPI
CCn1ncc([C@@H]2C[C@H]3CN(Cc4ccccc4C)C(=O)[C@]34CCCN24)c1C,-13.4,40.9,13.8,-0.1,-0.4
COC(=O)COc1ccc(/C=N/NS(=O)(=O)c2ccccc2)cc1,-51.4,-6.1,-2.6,·,·
O=C(O)Cn1c(O)c(C2=c3ccccc3=NC2=O)sc1=O,6.4,4.1,4.0,·,·
NC1=C(Br)C(=O)c2ncccc2C1=O,38.9*,·,·,·,·
COc1ccc(NC(=O)CN(C)C(=O)Cc2ccc(-c3ccccc3)cc2)cc1,-9.6,·,·,·,·
Cc1cccc(-c2nsc(SCC(=O)NCc3ccco3)n2)c1,13.3,7.2,-8.5,-0.8,18.3
CN(C)c1ccnc2sc(C(=O)NCc3ccccc3)c(N)c12,-1.7,-7.7,8.3,-1.7,1.9
O=C(O/N=C\c1ccc(N2CCCCC2)c([N+](=O)[O-])c1)c1ccc(Cl)cc1Cl,2.6,-3.8,-6.5,3.0*,3.3
O=c1cc(CSc2nnc(Nc3ccccc3F)s2)nc2sccn12,-24.4,-6.8,7.2,0.5,5.1
O=C1OC(N2CCN(C/C=C/c3ccccc3)CC2)c2ccccc21 (stereo not drawn),-1.5,-5.6,-13.1,-0.6,-21.3
COc1cccc(NC(=S)NC(=O)/C=C/c2ccco2)c1,-6.4,41.0,29.6,·,·
CCc1ccc(NC(=S)N2CCNC(=O)C2CC(=O)OC)cc1 (stereo not drawn),9.5,0.2,90.7*,0.4,0.5
COc1ccc(CCn2c(-c3ccco3)nc3nc4ccccc4nc32)cc1,-45.8,66.9*,88.2*,0.1,-3.3
N#Cc1c2c(c(-c3ccco3)[nH]c1=O)CCCC2,41.9*,9.8,14.7,1.9,5.1
COc1cccc(-n2c(=S)sc3c(=O)n(-c4ccccc4OC)c(=S)[nH]c32)c1,41.3*,-2.7,-0.6,-0.2,-6.0
CN(C)CCSc1nc(O)c(-c2ccccc2)c(=O)n1-c1ccccc1,14.7,-6.0,11.7,-0.1,7.1
O=c1cc(-c2ccccc2Cl)oc2ccc([N+](=O)[O-])c(O)c12,-1.7,10.7,-6.5,0.4,-2.2
O=[N+]([O-])c1cccc(NC(=S)Nc2nc(-c3ccccc3Cl)cs2)c1,42.4*,13.6,-3.1,·,·
CN(Cc1ccc(-n2cccn2)cc1)C(=O)c1cnn2c1NC(c1ccco1)CC2C(F)(F)F (stereo not drawn),-16.3,6.0,-2.4,-1.0,0.2
CCOC(=O)/C(=N\Nc1ccccc1[N+](=O)[O-])c1csc(N)n1,18.6,-1.3,-1.5,0.3,5.8
Cc1[nH]nc2c1C(c1ccc(-c3ccc(Cl)cc3)o1)C(C#N)=C(N)O2 (stereo not drawn),-1.2,17.5,4.3,0.3,-0.4
CCC(C)(C)n1nnnc1C(C(C)C)N(Cc1cccnc1)Cc1ccco1 (stereo not drawn),-9.9,-3.8,-11.7,0.3,0.0
O=C(CSc1n[nH]c(=O)[nH]c1=O)N/N=C/c1ccccc1O,0.6,6.9,7.0,0.4,-5.6
O=C1NCC(=O)N2CCC[C@@H]12,-2.4,·,·,·,·
N#C/C(=N/Nc1ccc(OC(F)(F)F)cc1)C(N)=S,41.2*,-7.3,-0.2,-0.1,6.9
SMILES,MLLE-PAM2 inh,eIF4H inh,PABP FP inh,PERK inh,eIF4E 4G PPI
Nc1nc(Cl)nc2c1ncn2[C@@H]1O[C@H](CO)[C@@H](O)[C@H]1O,2.8,-2.2,7.9,5.6*,-3.1
O=C1NC(=S)SC1=Cc1cccs1,5.5,·,·,·,·
CCOC(=O)c1cc(-c2ccccc2)sc1NC(=O)C(C)N1C(=O)NC(C)(c2ccc(Cl)cc2)C1=O (stereo not drawn),-45.9,+,70.7*,-2.4,-18.6
CCN(CC)Cc1c(O)c(Cl)cc2c(C)cc(=O)oc12,40.8*,?,-0.5,-0.6,9.9
C/C(CC(=O)Nc1ccccn1)=N\NC(=O)C(=O)Nc1ccccc1C,0.1,14.4,-10.1,1.2,-4.0
COc1ccc(CC2(CO)CCN(C/C=C/c3ccccc3OC)CC2)cc1,-6.4,-1.1,-12.0,-0.1,0.5
CC(C)C(C(=O)O)N1C(=O)/C(=C/C=C/c2ccco2)SC1=S (stereo not drawn),-3.9,90.9*,79.1*,2.1,45.8*
CC1(OC(=O)CCc2ccccc2)C(=O)C=C2C=C(c3ccsc3)OC=C2C1=O (stereo not drawn),·,69.9*,33.8*,·,9.4
O=C(NCCc1ccncc1)c1ccccc1F,-1.8,1.6,-1.1,1.1,60.6*
C=CCn1c(C)cc(C(=O)CSc2nc3ccccc3o2)c1C,-13.5,70.3*,79.3*,-0.8,5.2
O=C(CN1CCCCCC1)N1c2ccccc2Sc2ccccc21,-10.6,-6.2,-5.8,-0.4,-0.9
O=C(CN1C(=O)CSC1=O)Nc1ccccc1N1CCOCC1,3.3,-6.2,-6.0,3.1*,-0.4
O=c1[nH]c(Nc2ccc(F)cc2)cc2ccccc12,1.6,21.2,70.5*,0.5,-2.0
Nc1nnc(CC(=O)N/N=C/c2cccc([N+](=O)[O-])c2)s1,-17.5,3.5,6.3,-0.2,·
O=C(CCS(=O)(=O)c1ccc(Br)cc1)NC1CCCCCC1,-6.9,63.5*,10.1,·,·
COc1ccc(C=Nc2ccc3[nH]ncc3c2)c(O)c1,-0.4,77.4*,37.0*,1.7,3.7
COc1ccc2oc(-c3ccncc3)cc(=O)c2c1,40.1*,·,·,·,·
COc1ccccc1NC(=O)C1=C(C)NC(=O)NC1c1cc(C)cs1 (stereo not drawn),-3.2,0.6,55.5*,-0.3,-1.6
O=C(NCC(c1cccnc1)N1CCN(c2ccccc2F)CC1)OCc1ccccc1 (stereo not drawn),-5.2,5.8,-1.9,-1.8,-13.1
Cc1cc(C(F)(F)F)nn1CC(=O)NNC(=S)Nc1ccc(Cl)cc1,29.4,5.2,5.2,0.2,1.5
NN1C(=O)/C(=C\c2ccco2)SC1=S,19.3,106.5*,90.8*,1.0,0.4
CCOC(=O)c1c(-c2ccc(C)o2)csc1NC(=O)CSc1nncs1,37.9,27.8,21.9,-0.7,3.0
Nc1ccc2c(=O)[nH][nH]c(=O)c2c1,-17.6,·,·,·,·
N#CCc1cnc2ccccc2n1,12.5,89.3*,52.5*,-0.3,3.6
COC(=O)C(CC(C(=O)OC)C(=O)OC)C(=O)OC,6.7,-12.0,-2.7,1.2,-4.4
COc1ccc(C)cc1S(=O)(=O)N(CC(=O)Nc1cc([N+](=O)[O-])ccc1C)c1ccc(C)c(C)c1,-1.7,+,51.2*,0.7,-1.8
Cc1ccc(N=c2ssnc2Cl)cc1,22.5,0.5,3.6,0.6,72.0*[fluorescence artefact?]
COc1ccc(C(=O)Nc2ccc(N3CCN(C(C)=O)CC3)cc2)cc1[N+](=O)[O-],·,+,62.2*,-0.1,0.5
CCOC(=O)N(NC(=O)C(O)(C(C)C)C(C)C)c1ccccc1,3.2,-3.0,-21.1,0.9,-2.5
Cc1n[nH]c(=O)nc1NCc1ccco1,8.8,-7.9,6.4,0.3,73.9*
